Source: PubChem BioAssay (NCI)
The panel holds about 83,000 compounds, 20% with a hit somewhere; the sample as a whole holds those more often.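 Treatment: one concentration, 48 hours, 96-well format. Scoring: percent growth, with anything below 10 considered active.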 A number with no mark means an inactive call. The source made the active and inactive calls.

Legend:
Assay in all cases: NCI-60 one-dose screen, 48 h (100 = growth as untreated, 0 = no growth, -100 = all killed)
HOP-92 NSCLC = conditions: 10 µM
K-562 leukemia = conditions: 10 µM
MDA-MB-231 breast = conditions: 10 µM
RXF 393 renal = conditions: 10 µM
U251 CNS = conditions: 10 µM
LOX IMVI melanoma = conditions: 10 µM
UO-31 renal = conditions: 10 µM
CCRF-CEM leukemia = conditions: 10 µM
MOLT-4 leukemia = conditions: 10 µM
SR leukemia = conditions: 10 µM
HS 578T breast = conditions: 10 µM
SW-620 colon = conditions: 10 µM
MDA-MB-468 breast = conditions: 10 µM unless noted
NCI-H226 lung = conditions: 10 µM
EKVX NSCLC = conditions: 10 µM
IGROV1 ovarian = conditions: 10 µM
SNB-19 CNS = conditions: 10 µM
COLO 205 colon = conditions: 10 µM
SK-MEL-28 melanoma = conditions: 10 µM

SMILES	growth (HOP-92 NSCLC)	growth (K-562 leukemia)	growth (MDA-MB-231 breast)	growth (RXF 393 renal)	growth (U251 CNS)	growth (LOX IMVI melanoma)	growth (UO-31 renal)	growth (CCRF-CEM leukemia)	growth (MOLT-4 leukemia)	growth (SR leukemia)	growth (HS 578T breast)	growth (SW-620 colon)	growth (MDA-MB-468 breast)	growth (NCI-H226 lung)	growth (EKVX NSCLC)	growth (IGROV1 ovarian)	growth (SNB-19 CNS)	growth (COLO 205 colon)	growth (SK-MEL-28 melanoma)
CC[C@]12C=CCN3CC[C@@]4(c5ccc(OC)cc5N(C)[C@H]4[C@@](O)(C(=O)OC)[C@@H]1OC(=O)CCCC[P+](c1ccc(OC)cc1)(c1ccc(OC)cc1)c1ccc(OC)cc1)[C@@H]32	-74.5% (active)	1.01% (active)	-97.4% (active)	-90.4% (active)	-95.9% (active)	-96.4% (active)	15.5%	-59.1% (active)	-26.2% (active)	23.2%	-67.5% (active)	-88.7% (active)	-92.7% (active)						
C[C@H]1[C@H](OC(=O)CCC(=O)N(CCCc2cn(-c3ccc(CN4CCOCC4)cc3)nn2)CCNc2ccnc3cc(Cl)ccc23)O[C@@H]2OC3(C)CC[C@H]4[C@H](C)CC[C@@H]1[C@@]24OO3	-9.61% (active)	4.56% (active)	42.5%	7.45% (active)		7.19% (active)	13.1%	8.19% (active)	-4.26% (active)	-17.8% (active)	9.17% (active)	25.5%	29%	54.1%	49%	38%			
CC1=C(CCC=O)C2=C(C)C3(CC3)[C@@](C)(O)C(=O)C2=C1	-64.3% (active)		-99.2% (active)	-95.3% (active)		-94.8% (active)	-99.7% (active)	-15.3% (active)			-8.94% (active)	-74.9% (active)	-86.5% (active)			-79.5% (active)	-100% (active)		
O=C([Se]C1C=CCCC1)c1ccc(C(=O)[Se]C2C=CCCC2)s1 (stereo not given)	-39.7% (active)	6.15% (active)		-92% (active)			-100% (active)	-36.7% (active)	0.117% (active)	-33% (active)			-95.7% (active)					-95.7% (active)	
COc1cc2cc(C(=O)N3C[C@@H](CCl)c4c3cc(OC(=O)N3CCN(C(=O)CCC(=O)N5CCN(C)CC5)[C@@H]5CSSC[C@@H]53)c3ccccc43)[nH]c2c(OC)c1OC	19.3%	-17.8% (active)	-94.2% (active)	-91.2% (active)	-71.2% (active)	-100% (active)	-65.2% (active)	25.2%	0.371% (active)	-12.9% (active)	-15.6% (active)	-23.4% (active)	-91.5% (active)					-65.6% (active)	-94.4% (active)
C#CCCCN(CCNc1ccnc2cc(Cl)ccc12)C(=O)CCC(=O)O[C@@H]1O[C@@H]2OC3(C)CC[C@H]4[C@H](C)CC[C@@H]([C@H]1C)[C@@]24OO3	27.3%	13%	64.2%	34.3%		-40.9% (active)	14.3%	24.4%	-4.65% (active)	-21.9% (active)	44.1%	33.2%	-3.36% (active)	44.9%		41.1%			44.1%
COC(=O)C[C@](O)(CCCC(C)C)C(=O)O[C@H]1C(OC)=C[C@@]23CCCN2CCc2cc4c(cc2[C@@H]13)OCO4		3.55% (active)	7.43% (active)	-8.52% (active)	-19.5% (active)	-66.6% (active)	6.22% (active)	0.557% (active)	1.41% (active)	-24.8% (active)	-4.94% (active)	-10.5% (active)		-12.3% (active)					
COC(=O)C[C@](O)(CCC(C)C)C(=O)O[C@@H]1C(OC)=C[C@]23CCCN2CCc2cc4c(cc2[C@H]13)OCO4	-19.4% (active)	1.57% (active)		-89.6% (active)		-82.6% (active)		-12% (active)	-7.96% (active)		-22.2% (active)	-7.29% (active)	-83.8% (active)		-23.9% (active)		-16.9% (active)	-84.7% (active)	-68.8% (active)
COCCOCCOCCOc1ccc(-n2cc(CCCN(CCNc3ccnc4cc(Cl)ccc34)C(=O)CCC(=O)O[C@@H]3O[C@@H]4OC5(C)CC[C@H]6[C@H](C)CC[C@@H]([C@H]3C)[C@@]46OO5)nn2)cc1	19.3%	17.2%	73.5%	33.6%	46%	1.51% (active)	16.4%	26.4%	7.21% (active)	-5.07% (active)	34.9%	30%	44.9%		53.5%		56.3%	11.8%	53.1%
CN(C)CCc1cn(C2CCC2)c2cccc(O)c12		1.37% (active)	76%	53.2%		50.4%	47.8%	56.6%	57.2%	52.8%	47.7%	23%	44.6%			84.2%			3.47% (active)
C#CC[Se]C(=O)c1ccc2n[se]nc2c1	77%	4.82% (active)		70.8%	73.2%		22.6%	-24.8% (active)	22.9%	3.84% (active)			25.9%				79.9%	58.6%	
O=C(/C=C/c1ccc(Cl)cc1)c1nc2ccccc2n1Cc1ccc(F)cc1	16.7%	5.25% (active)		19%	-62.8% (active)		31.4%	-13.1% (active)	-0.463% (active)	-8.72% (active)			-5.26% (active)			29%		71.9%	
C=CCN=C([Se])NC(=O)c1ccc2c(c1)OCO2	151%	107%	103%	128%	36.2%	104%	115%	87.1%	107%	93.1%	99.3%	111%	110%		73.5%			122%	
O=C(/C=C/c1ccc(Cl)cc1)c1nc2ccccc2n1Cc1ccc(Br)cc1	40.2%	13.6%		37.6%	34.4%		42.6%	-10.9% (active)	-0.283% (active)	5.41% (active)				57.4%	39.9%	52.4%	65.9%		
C=CC[Se]C(=O)c1ccc(C(=O)[Se]CC=C)s1	-29.9% (active)	-23.1% (active)	-36.4% (active)	-93.6% (active)	-86.2% (active)	-75.6% (active)	-98.1% (active)	-12% (active)	-13.9% (active)	-30% (active)	-22.1% (active)	-77.4% (active)	-60.6% (active)		-89.2% (active)	-78.9% (active)			-70.8% (active)
O=C(NCCCCC(c1ccc(F)cc1)c1ccc(F)cc1)Nc1ccc([N+](=O)[O-])c(C(F)(F)F)c1	-36.2% (active)		-70% (active)	-41.3% (active)	2.48% (active)	-73.8% (active)	0% (active)	-38.8% (active)			-3.33% (active)	8.81% (active)	-31.7% (active)		4.51% (active)	15.4%			16.5%
C#CC[Se]C(=O)c1ccc(C(=O)[Se]CC#C)s1	157%	89.6%	95%	101%		93.1%	47.8%	77.4%	101%	26.8%	92.4%	98.2%	64.5%				58.7%		
COc1cc2cc(C(=O)N3C[C@@H](CCl)c4c3cc(OC(=O)N3CCN(C)[C@@H]5CSSC[C@@H]53)c3ccccc43)[nH]c2c(OC)c1OC	-4.54% (active)	10.1%	-43.2% (active)	-80.7% (active)		-32.7% (active)	-33.5% (active)	-25.1% (active)	3.8% (active)	18.9%	-25.5% (active)	-6.71% (active)	-80% (active)		-56.1% (active)	7.55% (active)	-9.25% (active)	-55.6% (active)	
O=C(/C=C/c1ccc(Br)cc1)c1nc2ccccc2n1Cc1ccc(Br)cc1	-11.1% (active)	0.898% (active)		-82% (active)			-66.4% (active)	10.3%	-4.04% (active)	-13.9% (active)			-74.3% (active)					-39.8% (active)	-43.9% (active)
C=CC[Se]C(=O)c1cncc(C(=O)[Se]CC=C)c1	-18% (active)	-15.7% (active)		-91.9% (active)			-98.4% (active)	-39.9% (active)	-22.9% (active)	-13.3% (active)			-85.2% (active)	-24.6% (active)		-92% (active)	-97.5% (active)		
CC(=O)Oc1ccccc1C(=O)[Se]C(=NC(C)C)NC(C)C	-49.2% (active)	-29.6% (active)	-50.5% (active)	-98.3% (active)		-80% (active)	-100% (active)	-1.77% (active)	-15.4% (active)	-27.5% (active)	-15.6% (active)	-72.4% (active)	-64.4% (active)	-67.2% (active)	-94% (active)				
